Compound activity (PubChem BioAssay)
TSG101-PTAP inh: blocks PTAP/TSG101 interaction to inhibit HIV-1 budding; Q99816; Fluorescence polarization, FITC-PTAP peptide / Tsg101 binding; Potency, µM (doses to about 115 µM), inactives show top-dose activity change, negative = inhibition, hits mostly inhibitors; 340,000 tested, under 10 active; AID 493005; active means well fitted inhibition curve with a large enough effect in the main read-out, with a control signal flat, not every such curve was filed as active; inconclusive means small, poorly fitted or top-dose-only effect, or effect the other way, or a change in a side signal; inactive means no such curve, though single readings can be large or run the other way; further: % of control where 0% means no effect
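Fluorescence polarization binding of Tsg101 binding domain (10 uM final) to FITC-labeled PTAP peptide (50 nM final) in HEPES pH 7.5 buffer with NaCl, Tween 20, EDTA, TCEP. Compounds added before peptide; binding 20 min at RT.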
ERG Ets-DNA blk: inhibitors of human ERG Ets domain-DNA interaction. P11308. Potency, µM (top dose mostly 76.9 µM), for the others: at the highest dose FP activity, negative = inhibition, hits mostly inhibitors. fluorescence polarization, His-ERG Ets domain / labelled DNA. actives 0.028% (n = 370,000); active means well fitted inhibition curve with a large enough effect in the polarisation, with a control signal flat; inconclusive means small, poorly fitted or top-dose-only effect, or effect the other way, or a change in a side signal; inactive means no such curve, though single readings can be large or run the other way; the % refers to the polarisation;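 further: polarization taken with two DNA probes labelled with fluorescein and Texas red; % of control where 0% means no effect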
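His-tagged ERG Ets domain (1 uM in the protein solution; 300mM KCl, 50mM Tris-HCl, 1mM EDTA, 1mM DTT, pH 7.5) received compound, then a probe mix of 5 nM fluorescein-DNA and 100nM Texas-615-DNA. Fluorescence polarization was read for both dyes.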
mIDH1 inhibitor: human IDH1 R132H inhibition | Potency, µM (series often up to 76.6 µM), for the others: at the top dose activity change, negative = inhibition, actives largely listed as inhibitors | O75874 | IDH1-R132H enzyme, NADPH consumption, diaphorase/resazurin fluorescence | actives 0.093% (n = 390,000); further: on the % scale 0 is the no-effect control and ±100 the full control effect; nearly all actives have a fitted effect of over 65% in size
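IDH1-R132H (0.5 ug/mL) preincubated 30 min with compound, then NADPH (0.016 mM) and alpha-KG (2 mM) added; 80 min at RT, pH 7.5. Remaining NADPH coupled via diaphorase/resazurin to fluorescence (540/590 nm); concentration-response curves normalized to no-enzyme control.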
Apoferritin bind: binds horse apoferritin like a general anesthetic; P02791; apoferritin/1-aminoanthracene competitive binding, fluorescence; Potency, µM (series often up to 77.5 µM), inactives show top-dose activity change, negative = displacement, actives largely listed as inhibitors; actives 0.074% (n = 350,000); AID 485281; further: on the % scale 0 is the no-effect control and ±100 the full control effect; nearly all actives have a fitted effect of over 20% in size
Target sequence (P02791 2-175 limits assumed): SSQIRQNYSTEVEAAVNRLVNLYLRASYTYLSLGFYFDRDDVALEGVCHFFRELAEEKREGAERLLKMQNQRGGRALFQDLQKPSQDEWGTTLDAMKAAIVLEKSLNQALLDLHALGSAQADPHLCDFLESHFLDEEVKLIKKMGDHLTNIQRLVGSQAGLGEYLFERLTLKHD
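Steps: apoferritin (10 uM) was premixed with half-saturated 1-AMA in PBS, compounds were pin-transferred, plates stood 10 min at room temperature, fluorescence was read at 380/535 nm, and curves were fitted with a Hill equation.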
* hit, by the source's call; ? = inconclusive; . = no result given; [ ] = another dose, or the depositor's remark. Sampled rows, rich in hits. Any-hit rate of the full collection: about 0.18%. Unless noted, the call rests on the fitted dose curve; in most records, active means well fitted inhibition curve with a large enough effect; inconclusive means small, poorly fitted or top-dose-only effect; inactive means no such curve, though single readings can be large or run the other way. Potency means the concentration at half of the fitted maximal effect.

SMILES	TSG101-PTAP inh	ERG Ets-DNA blk	mIDH1 inhibitor	Apoferritin bind
CN1CC(c2ccccc2)C(c2ccc(Cl)cc2)=N1 (centres undefined)	-1%	11%	4%	-17%
CC(C)(C)c1ccc(C(=O)COC(=O)CN2C(=O)NC3(CCCC3)C2=O)cc1	-1%	-10%	9%	25µM*
CCOC(=O)N1CC=C2C(C#N)=C(N)C(C#N)(C#N)[C@H](c3ccccc3OCC)[C@H]2C1	.	-7%	-20%	-12%
N#CC1=C(N)C(C#N)(C#N)C(c2cccnc2)C2CC(c3ccccc3)CC=C12 (centres undefined)	-16%	-2%	13µM*	-9%
Cc1cc(Nc2ccc(O)cc2)n2c(nc3ccccc32)c1C#N	1%	4%	-2%	-6%
C=CCOc1ccc(/C=N/NC(=O)C2CCCC2)cc1OCC	-8%	?	-1%	-7%
Cc1ccc(NC(=O)CSc2nncn3c2cc2sccc23)cc1F	.	-5%	-3%	-11%
COc1ccccc1NCC(=O)c1ccc(C)c(C)c1	-2%	0%	-18%	?
O=C(Nc1nccs1)c1ccc(S(=O)(=O)NCC2CCCCC2)cc1	.	-8%	-2%	14µM*
COC(=O)Cn1cc(C(=O)OC)cc(Br)c1=O	-4%	4%	8%	-14%
COc1ccc(OC)c2c1C(=O)c1ccccc1C2=O	?	32µM*	-1%	50%
COc1cccc(OC)c1C(=O)Nn1c(C2CCC2)nc2ccccc2c1=O	-8%	3%	10%	-13%
Cc1ccc(N2C(=O)CC3(CC4C=CC3C4)C2=O)cc1 (centres undefined)	-1%	-1%	3%	7.9µM*
O=C(Cn1cnc2ccccc2c1=O)OCC(=O)c1ccc2c(c1)OCCO2	-4%	13%	4%	16µM*
CCc1ccc(NC(=O)CSC2=C(C#N)C(c3ccco3)C3=C(CCCC3=O)N2)cc1 (centres undefined)	-8%	-6%	4%	-14%
O=C(O)c1ccc(Cl)c(S(=O)(=O)N(Cc2ccccc2)c2ccccc2)c1	-1%	4%	?	2%
COc1cccc(-c2coc3c(C)c4oc(=O)c(CC(=O)O)c(C)c4cc23)c1	-4%	6%	-4%	0%
Cc1ccc(S(=O)(=O)N(C)CC(=O)N2CCC(C(N)=O)CC2)cc1	-2%	-9%	-5%	-4%
CCn1c(SCC(=O)Nc2sc3c(c2C#N)CCC(C(C)(C)C)C3)nnc1-c1ccco1 (centres undefined)	1%	2%	-5%	28µM*
CC(CC(=O)Nc1ncc([N+](=O)[O-])s1)c1ccccc1 (centres undefined)	-2%	5%	10%	35µM*
Nc1ccc(O)cc1C(=O)OCC(=O)C12CC3CC(CC(C3)C1)C2	-4%	1%	-1%	32µM*
Cc1cccc(-c2noc(-c3cc(C(C)C)[nH]n3)n2)c1	.	1%	-3%	16µM*
O=C(O)CC(=O)Nc1cc(Cl)ccc1O	-7%	.	1%	-6%
Cc1ccc(NC(=O)c2nc[nH]c2C(=O)Nc2ccccc2F)cc1	.	.	10%	.
CC1(C)CC(=O)C(CS(=O)(=O)c2ccccc2)=C(O)C1	-2%	-7%	0%	32µM*
SMILES	TSG101-PTAP inh	ERG Ets-DNA blk	mIDH1 inhibitor	Apoferritin bind
O=C(NCc1ccc2c(c1)OCO2)c1ccc(N2C(=O)C3CCCCC3C2=O)cc1 (centres undefined)	-2%	0%	-3%	8.9µM*
COc1cccc(N(C(=O)c2cnccn2)C(C(=O)NC2CCCCC2)c2ccc(Cl)cc2)c1 (centres undefined)	-5%	5%	-6%	-2%
CCCCCC1CC(CC(=O)Nc2ccc([N+](=O)[O-])cc2)OC1=O (centres undefined)	-3%	-6%	4%	?
CN(CC(=O)Nc1ccc(Cl)c(C(F)(F)F)c1)C(=O)Cn1cc([N+](=O)[O-])ccc1=O	-5%	25µM*	8%	.
O=C(Nc1cccc(Cl)c1)OCc1cnc(Cl)s1	-7%	-10%	3%	10µM*
O=C(c1cn(-c2ccccc2)nc1-c1ccc(Br)cc1)N1CCOCC1	0%	3%	0%	-1%
CN1OC2C(=O)N(c3ccccc3)C(=O)C2C1c1ccc(F)cc1 (centres undefined)	.	-10%	8%	32µM*
Cc1ccccc1NS(=O)(=O)c1ccc(OCCNS(C)(=O)=O)cc1	1%	7.1µM*	4%	-7%
CC/C(=N\NC(=O)CSCc1ccc(Cl)cc1)c1ccc2c(c1)OCCO2	-5%	4%	-6%	18µM*
